# Screening data (PubChem)
# This is one part of a sample in which hits are shown more often than they occur.
# miR-122 inh: raises miR-122 sensor activity in Huh7 cells | Huh7 psiCHECK-miR122 Renilla luciferase sensor, 48 h | activation, % at 12.5 µM | hit rate 0.14% among 340,000;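 active = mean activation of 30% or more, with every replicate also reaching 30%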;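 note: 0% = median of neutral control wells and 100% = median of positive control wells; higher luciferase signal means stronger suppression of miR-122 activity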
# Starred values were filed as active, the others as inactive.
SMILES,miR-122 inh
C[C@H](CO)N1C[C@H](C)[C@@H](CN(C)Cc2ccc(C(F)(F)F)cc2)Oc2c(NC(=O)C3CCCCC3)cccc2C1=O,-121.7
CC(C)C#Cc1ccc2c(c1)O[C@H](CN(C)C(=O)CN(C)C)[C@H](C)CN([C@H](C)CO)S2(=O)=O,10.2
COCC#Cc1cnc2c(c1)C(=O)N([C@H](C)CO)C[C@@H](C)[C@@H](CN(C)C(=O)Cc1ccccc1)O2,0.6
COc1ccccc1-c1cnc2c(c1)C(=O)N([C@H](C)CO)C[C@H](C)[C@@H](CN(C)C(=O)CN(C)C)O2,6.1
Oc1ccccc1/C=N/Nc1nc2ccccc2o1,48.1*
COc1ccc(CN(C)C[C@H]2OCCCC[C@H](C)Oc3ccc(NC(=O)Nc4ccc(C(F)(F)F)cc4)cc3C(=O)N([C@@H](C)CO)C[C@@H]2C)cc1,31.0*
C[C@@H]1CN([C@@H](C)CO)S(=O)(=O)c2ccc(C#Cc3ccncc3)cc2O[C@@H]1CN(C)C(=O)C1CCOCC1,32.8*
CCOC(=O)CCS(=O)(=O)c1nc(-c2ccccc2)cc(C(F)(F)F)n1,51.4*
CC(=O)N(C)C[C@H]1Oc2cc(/C=C/c3ccccc3)ccc2S(=O)(=O)N([C@H](C)CO)C[C@H]1C,15.1
C[C@@H]1CN([C@H](C)CO)C(=O)c2cc(-c3cncnc3)cnc2O[C@H]1CN(C)Cc1ccncc1,1.9
C[C@H]1CN([C@@H](C)CO)C(=O)c2cccc(NC(=O)Nc3ccc(C(F)(F)F)cc3)c2O[C@@H]1CN(C)CC1CCCCC1,-92.1
C[C@H]1CN([C@@H](C)CO)C(=O)c2cc(C#CC3(O)CCCC3)cnc2O[C@H]1CN(C)Cc1ccncc1,-10.5
C[C@@H]1CN([C@@H](C)CO)C(=O)c2cc(C#CC3(O)CCCC3)cnc2O[C@@H]1CN(C)S(=O)(=O)c1ccccc1,-0.5
O=C1CC(c2ccco2)CC(O)=C1C=Nc1cc(Cl)ccc1O (stereo not drawn),31.2*
C[C@@H]1CN([C@H](C)CO)S(=O)(=O)c2ccc(C3=CCCC3)cc2O[C@@H]1CN(C)C(=O)C1CCOCC1,33.8*
CCC(=O)Nc1ccc2c(c1)OC[C@@H](C)NC[C@H](C)[C@@H](OC)CN(C)C2=O,-2.2
CC(C)CC#Cc1ccc2c(c1)O[C@H](CN(C)C(=O)NC1CCCC1)[C@@H](C)CN([C@@H](C)CO)S2(=O)=O,-29.5
CO[C@H]1CN(C)C(=O)c2cc(NC(=O)Cc3ccccc3)ccc2OC[C@@H](C)N(C)C[C@@H]1C,0.5
COc1cccc(-c2nn(-c3ccccc3)cc2CO)c1,33.9*
N=c1c2c(-c3ccccc3)c(-c3ccccc3)n(Cc3ccccc3)c2ncn1CCO,39.6*
COc1ccc(NC(=O)/C(Cl)=C(/Cl)S(=O)(=O)Cc2ccccc2)cn1,32.3*
C[C@@H]1CN([C@@H](C)CO)S(=O)(=O)c2ccc(Br)cc2O[C@H]1CN(C)S(=O)(=O)c1cccc(F)c1,-1.1
COCC#Cc1ccc2c(c1)O[C@@H](CN(C)C(=O)COC)[C@H](C)CN([C@@H](C)CO)S2(=O)=O,0.3
CO[C@@H]1CN(C)C(=O)c2cc(NC(C)=O)ccc2OC[C@@H](C)N(C(=O)CN(C)C)C[C@@H]1C,0.1
C[C@@H]1CN([C@@H](C)CO)C(=O)Cc2cc(NC(=O)Nc3ccc(C(F)(F)F)cc3)ccc2O[C@H]1CN(C)Cc1ccc(Oc2ccccc2)cc1,35.4*
SMILES,miR-122 inh
COc1ccc(NC(=O)c2cccc(S(=O)(=O)Nc3ccc(Br)cc3)c2)cn1,-102.6
CCCC#Cc1cnc2c(c1)C(=O)N([C@@H](C)CO)C[C@@H](C)[C@H](CN(C)Cc1cccnc1)O2,5.5
C[C@H](CO)N1C[C@H](C)[C@@H](CN(C)Cc2cncnc2)Oc2ncc(C#C[C@@H](C)O)cc2C1=O,-3.1
Cc1ccc(S(=O)(=O)N(C)C[C@H]2Oc3cc(C#CC4CCCC4)ccc3S(=O)(=O)N([C@H](C)CO)C[C@@H]2C)cc1,-81.0
C/C=C/c1cnc2c(c1)C(=O)N([C@H](C)CO)C[C@H](C)[C@@H](CN(C)S(=O)(=O)c1ccc(C)cc1)O2,-16.7
COc1ccccc1-c1ccc2c(c1)O[C@@H](CN(C)S(=O)(=O)c1ccccc1)[C@H](C)CN([C@@H](C)CO)S2(=O)=O,-12.6
C[C@H](CO)N1C[C@H](C)[C@@H](CN(C)Cc2ccc3c(c2)OCO3)Oc2ncc(Br)cc2C1=O,-2.7
C[C@@H]1CN([C@@H](C)CO)S(=O)(=O)c2ccc(-c3ccc(C#N)cc3)cc2O[C@H]1CN(C)C(=O)C1CC1,-37.4
CCC(=O)N(C)C[C@@H]1Oc2ncc(C#CC3(O)CCCC3)cc2C(=O)N([C@@H](C)CO)C[C@@H]1C,-0.3
C[C@H](CO)N1C[C@H](C)[C@H](CN(C)C(=O)c2ccccc2F)Oc2ncc(C#Cc3ccc(F)cc3)cc2C1=O,-5.7
C[C@H]1CN([C@@H](C)CO)C(=O)c2cc(C#CCN(C)C)cnc2O[C@@H]1CN(C)C(=O)Cc1ccncc1,2.3
C[C@@H]1CN([C@@H](C)CO)C(=O)c2cc(C#CC(C)(C)O)cnc2O[C@H]1CN(C)C(=O)C1CC1,2.2
CN(C)Cc1ccccc1CNC(=O)c1cccc(S(=O)(=O)Nc2ccc3c(c2)OCO3)c1,-116.8
C[C@H](NC(=O)C[C@@H]1CC[C@H]2[C@H](COc3ccc(NS(=O)(=O)c4ccc(Cl)cc4)cc3C(=O)N2C)O1)c1ccccc1,36.7*
C[C@@H]1CN([C@H](C)CO)S(=O)(=O)c2ccc(C#Cc3ccccc3F)cc2O[C@H]1CN(C)C(=O)Cc1ccccc1,0.7
Cc1ccccc1-c1cnc2c(c1)C(=O)N([C@H](C)CO)C[C@@H](C)[C@@H](CN(C)C(=O)c1ccccc1)O2,4.5
C[C@@H]1CN([C@@H](C)CO)C(=O)c2cc(C#CC3CCCCC3)cnc2O[C@H]1CN(C)S(=O)(=O)c1cccc(F)c1,45.5*
Cc1cc(C(F)F)n2ncc(C(=O)NCCc3ccccc3Cl)c2n1,33.3*
CCCNC(=O)N(C)C[C@@H]1Oc2cc(C#CC(C)C)ccc2S(=O)(=O)N([C@H](C)CO)C[C@H]1C,-10.2
COc1cccc(S(=O)(=O)N(C)C[C@H]2Oc3ncc(C#CCC(C)C)cc3C(=O)N([C@H](C)CO)C[C@H]2C)c1,0.4
C[C@@H]1CN([C@@H](C)CO)S(=O)(=O)c2ccc(-c3cccc(C#N)c3)cc2O[C@@H]1CN(C)C(=O)Nc1ccccc1F,-27.6
COc1cccc(-c2cnc3c(c2)C(=O)N([C@@H](C)CO)C[C@@H](C)[C@H](CN(C)Cc2ccccc2)O3)c1,-7.5
C[C@@H]1CN([C@H](C)CO)S(=O)(=O)c2ccc(C#Cc3cccnc3)cc2O[C@@H]1CN(C)C(=O)C1CC1,13.1
CO[C@H]1CN(C)C(=O)c2cc(NC(=O)Cc3ccccc3)ccc2OC[C@@H](C)N(C)C[C@H]1C,-1.1
C[C@@H]1CN([C@H](C)CO)S(=O)(=O)c2ccc(-c3ccc(C#N)cc3)cc2O[C@@H]1CN(C)C(=O)C1CC1,5.7
SMILES,miR-122 inh
CCC(=O)N1[C@H](CO)[C@H](c2ccccc2)[C@@H]1CN(CC)C(=O)c1cccc(F)c1,-250.0
CC(C)C#Cc1ccc2c(c1)O[C@H](CN(C)C(=O)NC(C)C)[C@@H](C)CN([C@H](C)CO)S2(=O)=O,-88.2
C[C@@H]1CN([C@H](C)CO)S(=O)(=O)c2ccc(-c3cncnc3)cc2O[C@@H]1CN(C)C(=O)Cc1ccncc1,5.1
COCC#Cc1cnc2c(c1)C(=O)N([C@H](C)CO)C[C@H](C)[C@@H](CN(C)S(=O)(=O)c1cccc(OC)c1)O2,-6.1
C[C@@H]1CN([C@@H](C)CO)C(=O)c2cc(Br)cnc2O[C@@H]1CN(C)C(=O)c1cccnc1,-5.0
O=C(C[C@H]1CC[C@@H]2[C@H](COC[C@H](O)CN2C(=O)C2CCCC2)O1)NCc1ccncc1,-121.7
CCC(=O)Nc1ccc2c(c1)OC[C@H](C)NC[C@H](C)[C@H](OC)CN(C)C2=O,-1.5
C[C@H]1CN([C@@H](C)CO)C(=O)c2cc(/C=C/c3ccccc3)cnc2O[C@H]1CN(C)C(=O)c1cccnc1,-21.6
